Laboratory results taken from PubChem BioAssay (NCATS).
Inconclusive results are not listed. A number with no mark means an inactive call. Active and inactive are the calls of the source. The call rests on the fitted dose curve; in most records, active means well fitted inhibition curve with a large enough effect; inconclusive means small, poorly fitted or top-dose-only effect; inactive means flat fitted curve, though single readings scatter.

target: Glutathione peroxidase 1 (Homo sapiens) (UniProt P07203); experiment: Primary qHTS Assay for Inhibitors of Recombinant Selenoprotein Glutathione Peroxidase 1 (GPX1) (AID 1845191); conditions: recombinant GPX1, GR-coupled NADPH fluorescence, 15 min; series mostly up to 27.7 µM; activity, negative = inhibition: at the top concentration
Sequence (P07203 whole entry, looked up): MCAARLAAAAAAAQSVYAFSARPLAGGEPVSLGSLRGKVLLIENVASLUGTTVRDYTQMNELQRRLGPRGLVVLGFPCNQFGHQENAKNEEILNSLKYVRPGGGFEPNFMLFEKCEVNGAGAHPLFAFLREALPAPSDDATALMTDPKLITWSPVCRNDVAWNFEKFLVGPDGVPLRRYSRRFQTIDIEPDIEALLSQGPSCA
In short: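 GR-coupled assay: compounds preincubated 30 min at room temperature with GPX1, then reaction started with CHP; final 10 nM GPX1, 1 mM GSH, 0.5 mM CHP, 0.5 mM NADPH, 100 nM GR, 0.01% BSA, pH 7.5 Tris buffer. NADPH fluorescence (340/450 nm) read at 0 and 15 min.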
Further: nearly all actives have a fitted effect of over 65% in size.
On the % scale 0 is the no-effect control and ±100 the full control effect.

SMILES	outcome	activity, negative = inhibition
CC1(C)CCC2(C(=O)O)C(O)CC3(C)C(=CCC4C5(C)CCC(OC6OC(CO)C(O)C(O)C6OC6OC(CO)C(O)C(O)C6OC6OCC(O)(CO)C6O)C(C)(C)C5CCC43C)C2C1 (centres undefined)	inactive [at 15.3 µM]	–
C/C=C1/C[N+](C)([O-])C2Cc3c([nH]c4ccccc34)C(=O)CC1C2C(=O)OC (centres undefined)	inactive	–
COc1cc(-c2ccc(O)cc2)c(OC)c(O)c1C1=CC(=O)OC1CC(=O)O (centres undefined)	–	-10.3%
COC(=O)C(CC1(O)c2ccccc2N2C(=O)C(CC(C)C)NC21)n1cnc2ccccc2c1=O (centres undefined)	inactive	–
Cc1ccc(COC(=O)N2CC[C@@H](CNc3ncccn3)[C@@H](F)C2)cc1	–	-25.8% [at 48.8 µM]
COc1cccc(Cn2ncc3c4sc(S(C)=O)cc4n(C)c3c2=O)c1 (centres undefined)	–	4.05% [at 48.8 µM]
CN1C(=O)N(c2cc(Cl)cc(Cl)c2)C(=O)[C@@]1(C)Cc1ccc(Br)cc1	–	-22% [at 48.8 µM]
CC1(C)CC[C@]2(C(=O)O)CC[C@]3(C)C(=CCC4[C@@]5(C)CC[C@H](O[C@@H]6O[C@H](C(=O)O)[C@@H](O)[C@H](O)[C@H]6O)C(C)(C)C5CC[C@]43C)C2C1 (some centres undefined)	–	-19.6% [at 15.3 µM]
C[C@@H]1C(=O)O[C@H](C)[C@H]1C[C@@H](O)[C@](C)(O)[C@H]1CC[C@@]2(O)C3=CC(=O)[C@@H]4C[C@@H](O)[C@@H](O)C[C@]4(C)C3CC[C@]12C (some centres undefined)	inactive	–
O=C(O)CC1CCC(c2ccc(-c3ccc(Nc4ccc(C(F)(F)F)nc4)cn3)cc2)CC1 (centres undefined)	–	-14% [at 48.8 µM]
CC(=C\C(C)O)/C=C(\C)C(=O)CC1CC(CC(N)=O)CC(=O)O1 (centres undefined)	inactive	–
COc1ccc(CCC(=O)O)c(O[C@@H]2O[C@H](CO)[C@@H](O)[C@H](O)[C@H]2O)c1	–	-10.1%
C[C@@H]1O[C@@H](O[C@H]2[C@H](OC(=O)[C@]34CCC(C)(C)C[C@H]3C3=CCC5[C@@]6(C)C[C@@H](O)[C@@H](O)[C@@](C)(CO)C6[C@H](O)C[C@@]5(C)[C@]3(C)CC4)OC[C@H](O)[C@@H]2O)[C@H](O)[C@H](O)[C@H]1O[C@@H]1OC[C@@H](O)[C@H](O[C@H]2O[C@H](C)[C@@H](O)[C@H](O)[C@@H]2O)[C@H]1O (some centres undefined)	inactive [at 15.3 µM]	–

target: Phospholipid hydroperoxide glutathione peroxidase GPX4 (Homo sapiens) (UniProt P36969); experiment: Primary qHTS Assay for Inhibitors of Recombinant Selenoprotein Glutathione Peroxidase 4 (GPX4) (AID 1845192); conditions: recombinant GPX4, GR-coupled NADPH fluorescence, 15 min; series mostly up to 27.8 µM; activity change, negative = inhibition: at the top concentration
Sequence (P36969 whole entry, looked up): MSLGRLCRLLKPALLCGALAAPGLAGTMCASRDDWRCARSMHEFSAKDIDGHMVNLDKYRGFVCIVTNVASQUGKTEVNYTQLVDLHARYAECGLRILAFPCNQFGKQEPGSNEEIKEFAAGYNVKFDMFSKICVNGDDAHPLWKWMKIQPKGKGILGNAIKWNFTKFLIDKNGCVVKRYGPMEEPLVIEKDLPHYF
In short: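 GR-coupled assay: recombinant GPX4 preincubated 30 min with compound at room temperature; final 200 nM GPX4, 1 mM GSH, 0.5 mM cumene hydroperoxide, 0.5 mM NADPH, 100 nM GR, 0.01% BSA, pH 7.5 Tris. NADPH fluorescence (340/450 nm) read at 0 and 15 min.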

SMILES	activity change, negative = inhibition	outcome
COC(=O)C(CC1CCCC1)c1ccc(S(C)(=O)=O)cc1 (centres undefined)	11% [at 50 µM]	–
CC(C)/C=C1/NC(=O)C(C(C)C)n2c1nc1c(O)cccc1c2=O (centres undefined)	-17.9%	–
O=C(O)/C=C/c1ccc(O[C@@H]2O[C@H](CO)[C@@H](O)[C@H](O)[C@H]2O)cc1	0.739%	–
CC1CCCCCCCc2cc(O)cc(O)c2C(=O)O1 (centres undefined)	-24.1% [at 50 µM]	–
CSC(=O)OCC1=C[C@@H]2OC(=O)C3=CO[C@@H](O[C@@H]4O[C@H](CO)[C@@H](O)[C@H](O)[C@H]4O)[C@H]1[C@@H]32	-4%	–
C=C1C[C@]23C[C@H]1CC[C@H]2[C@]1(C)CC[C@H](O)[C@@](C)(C(=O)O)[C@H]1[C@@H]3C(=O)O	-10.4%	–
C[C@@H]1O[C@@H](O[C@H]2[C@H](OC(=O)[C@]34CCC(C)(C)C[C@H]3C3=CCC5[C@@]6(C)CC[C@H](O[C@@H]7O[C@H](CO[C@@H]8OC[C@H](O)[C@H](O)[C@H]8O[C@@H]8OC[C@@H](O)[C@H](O)[C@H]8O)[C@@H](O)[C@H](O)[C@H]7O)C(C)(C)C6CC[C@@]5(C)[C@]3(C)C[C@H]4O)O[C@H](CO)[C@@H](O)[C@@H]2O)[C@H](O[C@@H]2O[C@H](CO)[C@@H](O)[C@H](O)[C@H]2O)[C@H](O)[C@H]1O[C@@H]1OC[C@@H](O)[C@H](O[C@@H]2OC[C@@H](O)[C@H](O)[C@H]2O)[C@H]1O (some centres undefined)	–	inactive [at 9.73 µM]
CC(C)=CCC[C@](C)(O[C@@H]1O[C@H](CO)[C@@H](O)[C@H](O)[C@H]1O)[C@H]1CC[C@]2(C)[C@@H]1[C@H](O)CC1[C@@]3(C)CC[C@H](O)C(C)(C)C3[C@@H](O[C@@H]3O[C@H](CO)[C@@H](O)[C@H](O)[C@H]3O[C@@H]3O[C@@H](C)[C@H](O)[C@@H](O)[C@H]3O)C[C@]12C (some centres undefined)	-0.476% [at 15.3 µM]	–
CC(C)(O)/C=C/C(=O)[C@](C)(O)[C@H]1[C@H](O)C[C@@]2(C)[C@@H]3CC=C4[C@@H](C=C(O[C@@H]5O[C@H](CO)[C@@H](O)[C@H](O)[C@H]5O)C(=O)C4(C)C)[C@]3(C)C(=O)C[C@]12C	0.265% [at 15.3 µM]	–
C[C@H]1CCN2C[C@]34C[C@@]5(C(=O)Nc6c5ccc5c6OC=CC(C)(C)O5)C(C)(C)C3C[C@]12C(=O)N4C (some centres undefined)	-12.6%	–
O=C(/C=C/c1ccc(O)c(O)c1)O[C@@H]1[C@@H](O)[C@H](OC2CCCCC2O)O[C@H](CO)[C@H]1O (some centres undefined)	-5.61%	–
